Test results reported in PubChem BioAssay AID778 (Sanford-Burnham Center for Chemical Genomics, 2007).
The whole screen tested about 96,000 compounds, of which about 20,000 (21%) were called active. Not all results are given here. Values without a mark were called inactive.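 The calls were made as follows: active = CYP2C19 inhibition above a set limit at 5 µM in the primary screen (cut at about 50% in these data); inactive = the rest.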

biological target: Cytochrome P450 2C19 (Homo sapiens) (UniProt P33261); assay: blockers of cytochrome P450 2C19 activity – biochemical, luminescence, ADME assay, primary screen (AID 778); conditions: CYP2C19 Supersomes, luciferin-H EGE luminescence, 30 min; at 5 µM; stronger effect = higher value;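 also: plate controls were negative control wells for no effect and 2.5 mM tranylcypromine positive control for full effect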
Sequence (P33261 whole entry, looked up): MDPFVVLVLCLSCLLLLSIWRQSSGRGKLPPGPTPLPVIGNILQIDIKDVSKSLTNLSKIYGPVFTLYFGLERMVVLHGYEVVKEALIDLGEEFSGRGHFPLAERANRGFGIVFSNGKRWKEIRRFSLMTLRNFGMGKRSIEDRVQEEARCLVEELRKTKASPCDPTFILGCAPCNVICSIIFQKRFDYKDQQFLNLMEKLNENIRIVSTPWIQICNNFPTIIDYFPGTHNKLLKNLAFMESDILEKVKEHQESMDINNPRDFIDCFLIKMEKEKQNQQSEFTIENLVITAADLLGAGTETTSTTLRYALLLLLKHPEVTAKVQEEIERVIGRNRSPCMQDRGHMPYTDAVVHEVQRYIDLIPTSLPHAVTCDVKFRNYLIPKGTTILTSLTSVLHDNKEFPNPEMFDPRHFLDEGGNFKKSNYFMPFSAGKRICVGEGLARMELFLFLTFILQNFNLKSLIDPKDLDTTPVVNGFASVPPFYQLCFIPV

Point of comparison: CCc1c(O)nc(SCC(=O)Nc2ccccc2)n(C(C)CC)c1=O (stereo not drawn), inhibition 0.7%. Against it:
- Cc1ccc(S(=O)(=O)/N=C(\CN2CCOCC2)N2CCOCC2)cc1 — lower, -1.3%
- N#Cc1cccc(CSc2nnc(CCCO)n2-c2ccccc2)c1 — higher, 8.4%
- O=C(/C=C/Nc1ccccc1)c1cnc(-c2ccccc2)s1 — lower, 0.3%
- Nc1c(-c2ccc(F)cc2)cnn1C1CCS(=O)(=O)C1 (stereo not drawn) — lower, -15.6%
- COc1cccc(C2/C(=C(/O)c3ccc(F)cc3)C(=O)C(=O)N2CCN(C)C)c1 (stereo not drawn) — higher, 5.9%
- CCOC(=O)c1sc(NC(=O)C(CC)Sc2nccn2C)nc1C (stereo not drawn) — higher, 28%
- CC(=O)N1CCCc2cc(S(=O)(=O)CCC(=O)N3CCN(c4ccccc4)CC3)ccc21 — higher, 29.1%
- CCOC(=O)CC1=CC(=O)Nc2ccccc2N1 — higher, 12.4%
- Cc1ccc(C(=O)NC2CC(C)(C)NC(C)(C)C2)c(C)c1 — lower, -14.1%
- COc1ccc(NS(=O)(=O)c2ccc(NC(C)=O)cc2)cc1OC — higher, 43.3%
- CCNS(=O)(=O)c1ccc(NC(=O)Nc2cccc(OC)c2)cc1 — higher, 25.1%
- CCOc1ccc(OCc2ccc(C(=O)Nc3cccc(C)n3)o2)cc1 — higher, 35.8%
- O=C(O)c1ccc(COc2c(F)c(F)cc(F)c2F)o1 — lower, -3.2%
- O=C1CCC(Cc2ccccc2)N1 (stereo not drawn) — higher, 8.7%
- O=C(O)c1ccc(COCC(F)(F)F)cc1 — lower, -5.4%
- Cc1sc(NC(=S)NC(=O)c2cccs2)nc1-c1ccc(CC(C)C)cc1 — higher, 4.5%
- O=C(c1ccco1)N(Cc1nc2ccccc2c(=O)[nH]1)C1CCCC1 — higher, 7.2%
- CN(Cc1nc2ccccc2c(=O)[nH]1)Cc1cc(=O)oc2ccc3ccccc3c12 — higher, 2.9%
- O=C(Nc1ccc(Cl)cn1)Nc1cccs1 — higher, 31.4%
- O=C1OC(c2ccc(Cl)cc2)=N/C1=C\c1cccnc1 — higher, 33.1%
- CCN(CC)C(=O)CSc1nc2ccccc2n1CC(=O)N1CCN(c2ccccc2OC)CC1 — higher, 27%
- C/C(CC(O)(/C=N/O)c1ccccc1)=N\O (stereo not drawn) — lower, -13%
- Cc1ccc(N2CCN(/N=C/c3cccs3)CC2)cc1 — higher, 35.3%
- O=C(Cn1[nH]c(=O)c2ccccc2c1=O)Nc1cccc(-c2nnc3n2CCCCC3)c1 — higher, 25.7%
- O=C(CN1C(=O)NC(Cc2ccccc2)(Cc2ccccc2)C1=O)NCC1CCCCC1 — higher, 41.6%
- O=C(NCCCN1CCN(Cc2ccccc2)CC1)C1CCN(S(=O)(=O)N2CCCC2)CC1 — lower, -1.9%
- Cc1ccccc1Nc1nnc(C)c(=O)[nH]1 — lower, 0.4%
- COc1cccc(-n2cc(C(=O)O)c3ccccc3c2=O)c1 — higher, 1.5%
- N#CCSc1nc2ccccc2c(=O)n1-c1ccccc1 — higher, 13.3%
- CN1CCN(C(=O)C2C3C=CC(C3)C2C(=O)O)CC1 (stereo not drawn) — higher, 33.8%
- OCCNc1nc2ccccc2n1-c1ncnc2sc3c(c12)CCC3 — lower, -6%
- COc1ccc(N2C(=O)C3CCCN3C2c2cc(OC)c(OC)cc2OC)cc1 (stereo not drawn) — lower, -12.2%
- Cc1ccccc1CSc1nnc(-c2cccnc2)n1N — higher, 28.5%
- COc1ccc2[nH]c(=O)c(CNc3ccc(C)c(C)c3)cc2c1 — higher, 24%
- COc1cccc2cc(C(C)N(CCCN3CCOCC3)C(=O)Nc3ccc(Cl)cc3)oc12 (stereo not drawn) — higher, 48.4%
- Cc1ccc(-c2csc(-c3c[nH]c4ccccc34)n2)cc1 — lower, -2.4%
- COCCOCCn1cnc2ccccc21 — lower, -2.7%
- O=C(COC(=O)c1ccc(Oc2ccccc2)cc1)Nc1nnc(-c2ccccc2)o1 — higher, 34.2%
- CCOC(=O)c1c(C)oc2ccc(OCC(=O)N(CC)CC)cc12 — higher, 47.5%
- CCOc1ccc(NCCC(=O)c2ccc3c(c2)OCO3)cc1 — higher, 37.9%
- CN1CCN(CCCNC(=O)c2cc3c(=O)oc4ccccc4c3s2)CC1 — lower, -1.6%
- CC(C)(CNCC(O)c1ccccc1)N1CCOCC1 (stereo not drawn) — lower, -1.1%
- CCC(=O)NNc1cc(=O)c2c(=O)n(C)c(=O)n(C)c2[nH]1 — higher, 11.1%
- O=C(c1cccc(C(=O)N2CCc3ccccc32)n1)N1CCc2ccccc21 — higher, 12.3%
- COc1ccc2oc(=O)c(C(=O)N3CCCc4ccccc43)cc2c1 — higher, 10.2%
- Cc1noc(COc2ccccc2OCC(O)CNC(C)(C)C)n1 (stereo not drawn) — lower, -7.7%
- CN(c1ccccc1)c1ccc(/C=c2\s/c(=C(/C#N)C(=O)C(C)(C)C)n(Cc3ccco3)c2=O)cc1 — higher, 5.4%
- Cn1c(-c2sc3cc(C(F)(F)F)cnc3c2-c2ccccc2)n[nH]c1=S — higher, 47.3%
- FC(F)(F)c1cc(-c2ccco2)nc(N2CCOCC2)n1 — lower, -16.1%
- FC(F)(F)c1cc(-c2cccs2)nc(NCc2ccco2)n1 — higher, 20.5%
- Cc1ccccc1NC(=O)c1cnn(-c2ccccc2)c1NC(=O)c1ccco1 — lower, -2.6%

COc1cc(NS(=O)(=O)c2ccc(NC(C)=O)cc2)cc(OC)c1 was tested, and the inhibition was 98% (active).
For O=C(Nc1ccn(Cc2ccccc2F)n1)c1ccc(COc2ccc(Cl)cc2Cl)o1, the inhibition was 57.8% (active).
CCCC(=O)N(CCc1ccccc1)Cc1nc2ccccc2c(=O)[nH]1 was tested, and the inhibition was 53.5% (active).
With CCN(CC)C(=O)CC1(c2ccccc2OC)CCOC(C(C)C)C1 (stereo not drawn) the inhibition was 73.3% (active).
With O=C(NCc1ccccc1)C1C(=O)N(Cc2ccccc2)C(=O)C1C1(O)CCCC1 (stereo not drawn) the inhibition was 91.9% (active).
With COC(=O)c1ccc(CSc2nc3ccccc3c(=O)n2-c2cccc(OC)c2)o1 the inhibition was 98.4% (active).
COCC(C)n1c(SCc2ccc(C(=O)OC)o2)nc2ccccc2c1=O (stereo not drawn) was tested, and the inhibition was 96.7% (active).
Cc1ccsc1CNn1cnnc1SCc1ccccc1F was tested, and the inhibition was 83.4% (active).
CCOC(=O)c1c(C)[nH]c(C(=O)COc2ccc3c(c2)OCO3)c1C was tested, and the inhibition was 78.4% (active).
With O=C(c1c(Cl)nc2sccn12)N1CCCc2ccccc21 the inhibition was 91.5% (active).
In the case of FC(F)(F)c1cc(-c2ccco2)nc(NCc2ccc(Cl)cc2)n1, the inhibition is reported as 57% (active).
